Experimental findings from PubChem BioAssay (EPA / NIEHS) are described below.

The AC50 is the concentration giving half of the maximal activity seen.

Results filed as inconclusive are left out. Some compounds were tested as several samples or in several runs, with calls that do not always agree. Active and inactive are the calls of the source. How the source made its calls, unless noted: active means hit-call score of the fitted dose curve at least 0.9, where 1 is the maximum; inactive means score below 0.9.

Read-out in one assay: CD69, CD69 (gene 969)
As to the kind of experiment: BSK_SAg_CD69: BioMAP Diversity Plus: SAg Assay for CD69 Biomarker Activity (AID 2283089).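 On AC50: cell surface CD69 protein quantified by ELISA with fluorescence detection.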 The following applies: primary human HUVEC with PBMC; actives raise or lower the signal. The method, boiled down: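 Endothelial/PBMC co-culture; chemical added; 24 h incubation; CD69 ELISA with fluorescence detection; bidirectional fit vs DMSO.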

Read-out in assay [1]: Monocyte Chemoattractant Protein-1 (MCP1), CCL2 (gene 6347)
Put plainly: BSK_SAg_MCP1: BioMAP Diversity Plus: SAg Assay for Monocyte Chemoattractant Protein-1 (MCP1) Biomarker Activity (AID 2283090). To be noted: primary human HUVEC with PBMC; actives raise or lower the signal. The method, boiled down:
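MCP-1 levels in the endothelial–PBMC SAg co-culture were quantified by ELISA at 24 h post-dosing; both increases and decreases versus DMSO scored. Cytotoxicity monitored by SRB total protein in parallel cultures.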

Read-out in assay [2]: E-selectin (Homo sapiens) (UniProt P16581)
Put plainly: BSK_SAg_Eselectin: BioMAP Diversity Plus: SAg Assay for Eselectin Biomarker Activity (AID 2283091). The following applies: primary human HUVEC with PBMC; actives raise or lower the signal. The method, boiled down:
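Cell-surface E-selectin is read by ELISA at 24 h in the SAg co-culture of HUVEC and PBMC. Curves are fitted in both directions relative to DMSO. Parallel SRB total-protein staining tracks overt toxicity.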

Read-out in assay [3]: Monokine induced gamma interferon (MIG), CXCL9 (gene 4283)
As to the kind of experiment: BSK_SAg_MIG: BioMAP Diversity Plus: SAg Assay for Monokine induced gamma interferon (MIG) Biomarker Activity (AID 2283092). The following applies: primary human HUVEC with PBMC; actives raise or lower the signal. The method, boiled down:
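Measures CXCL9 protein by ELISA in a human vascular primary-cell co-culture (umbilical vein endothelium with PBMC) 24 h after chemical addition. Activity is scored up or down from the DMSO control.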

Assay [4] can be described thus: BSK_SAg_PBMCCytotoxicity: PBMC Cytotoxicity Assessment in the BioMAP Diversity Plus: SAg Assay (AID 2283093).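 Further: PBMC viability measured as Alamar Blue reduction fluorescence at 546/580 nm; fitted both ways against DMSO so a hit may be loss or gain of signal.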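 On AC50: PBMC superantigen activated with SEB plus TSST-1 one hour after compound addition.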 To be noted: primary human HUVEC with PBMC. The method, boiled down:
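Compound added to 75,000 PBMC/well for 1 h; SEB and TSST-1 then added at 20 ng/mL final each; 90 h incubation; Alamar Blue 6 h; read 546/580 nm ex/em. Activity fitted bidirectionally relative to DMSO baseline.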

Read-out in assay [5]: Interleukin-8 (IL8), CXCL8 (gene 3576)
Put plainly: BSK_SAg_IL8: BioMAP Diversity Plus: SAg Assay for Interleukin-8 (IL8) Biomarker Activity (AID 2283094). The following applies: primary human HUVEC with PBMC; actives raise or lower the signal. The method, boiled down: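 In this co-culture of human umbilical vein endothelium with peripheral blood mononuclear cells, IL-8 is assayed by ELISA at 24 h. DMSO serves as baseline for bidirectional curve fitting.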

Assay [6] is described as follows: BSK_SAg_SRB: Viability Assessment in the BioMAP Diversity Plus: SAg Assay (AID 2283096).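 Further: cells read one day after compound addition; hits may be either gain or loss of signal compared with DMSO.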 The following applies: primary human HUVEC with PBMC. In short, it runs like this:
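Total protein by sulforhodamine B staining, 24 h after dosing, in HUVEC–PBMC co-culture; DMSO-referenced bidirectional fitting.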

Assay [7] deals with human CYP19A1, CYP19A1 (gene 1588) (UniProt P11511). As to the kind of experiment: NVS_ADME_hCYP19A1: NovaScreen (NVS) CYP450-related Enzyme Activity (ADME) Assay for human CYP19A1 (AID 2283098; active means hit-call score of the fitted dose curve at least 0.9, where 1 is the maximum;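 on AC50: potency for inhibitors seen as loss of fluorescent enzyme signal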). In short, it runs like this:
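Biochem, cell-free; recombinant enzyme + specific substrate; fluorescence intensity at 0.5 h post-dose; 10 uM duplicate primary, conc. series for actives; acetonitrile = negative control/baseline; positive and negative controls on every plate.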

Assay [8] concerns the target human CYP1A1, CYP1A1 (gene 1543) (UniProt P04798). Put plainly: NVS_ADME_hCYP1A1: NovaScreen (NVS) CYP450-related Enzyme Activity (ADME) Assay for human CYP1A1 (AID 2283100; active means hit-call score of the fitted dose curve at least 0.9, where 1 is the maximum). The method, boiled down: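 Chemicals were first tested in duplicate at 10 uM, and those passing a 30% inhibition threshold were rerun as concentration series topping at 20 uM. Fluorescence read-out of recombinant enzyme turnover after 1 h, relative to acetonitrile.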

Assay [9] concerns the target human CYP2C8, CYP2C8 (gene 1558) (UniProt P10632). As to the kind of experiment: NVS_ADME_hCYP2C8: NovaScreen (NVS) CYP450-related Enzyme Activity (ADME) Assay for human CYP2C8 (AID 2283104). The method, boiled down:
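Recombinant human CYP2C8 with fluorogenic substrate, 0.5 h, fluorescence intensity; signal loss fitted versus acetonitrile. Screened in duplicate at 10 uM, then actives run in concentration-response up to 20 uM.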

Assay [10] has as its target human CYP2C9, CYP2C9 (gene 1559) (UniProt P11712). Put plainly: NVS_ADME_hCYP2C9: NovaScreen (NVS) CYP450-related Enzyme Activity (ADME) Assay for human CYP2C9 (AID 2283108; active means hit-call score of the fitted dose curve at least 0.9, where 1 is the maximum). The method, boiled down:
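Fluorescence readout of CYP2C9 activity (SF9-expressed human enzyme) at 0.75 h. The primary screen used 10 uM in duplicate, with concentration-response follow-up for actives; acetonitrile was the negative control.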

Assay [11] concerns the target Cytochrome P450 2C19 (Homo sapiens) (UniProt P33261). As to the kind of experiment: NVS_ADME_hCYP2C19: NovaScreen (NVS) CYP450-related Enzyme Activity (ADME) Assay for human CYP2C19 (AID 2283113; active means hit-call score of the fitted dose curve at least 0.9, where 1 is the maximum;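 further: potency for inhibition seen as loss of fluorescent signal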). In short, it runs like this: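 Compounds first screened in duplicate at 10 uM, then confirmed in concentration series. Insect-cell-expressed human CYP2C19 turned over a fluorogenic substrate, and fluorescence was read after 1 h. Inhibition taken as signal loss relative to acetonitrile.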

In assay [12] the target is rat CYP1A2, Cyp1a2 (gene 24297) (UniProt P04799). As to the kind of experiment: NVS_ADME_rCYP1A2: NovaScreen (NVS) CYP450-related Enzyme Activity (ADME) Assay for rat CYP1A2 (AID 2283115; active means hit-call score of the fitted dose curve at least 0.9, where 1 is the maximum). In short, it runs like this:
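Cell-free recombinant rat enzyme with fluorogenic substrate, read by fluorescence intensity 1 hour after dosing. Loss of signal versus acetonitrile negative control; primary screen at 10 uM in duplicate, actives followed in concentration series.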

The target in assay [13] is human CYP2A6, CYP2A6 (gene 1548) (UniProt P11509). As to the kind of experiment: NVS_ADME_hCYP2A6: NovaScreen (NVS) CYP450-related Enzyme Activity (ADME) Assay for human CYP2A6 (AID 2283099; active means hit-call score of the fitted dose curve at least 0.9, where 1 is the maximum). The method, boiled down:
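Compounds screened at 10 uM (duplicate) and, if active, titrated to a 20 uM top concentration against insect-cell-expressed CYP2A6. Loss of fluorescent product signal after 0.5 h, relative to acetonitrile baseline, indicates inhibition.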

The target of assay [14] is human CYP2B6, CYP2B6 (gene 1555) (UniProt P20813). Put plainly: NVS_ADME_hCYP2B6: NovaScreen (NVS) CYP450-related Enzyme Activity (ADME) Assay for human CYP2B6 (AID 2283101; active means hit-call score of the fitted dose curve at least 0.9, where 1 is the maximum). The method, boiled down:
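Recombinant protein, specific fluorescent substrate, read at 1 h post-dosing. Primary: single 10 uM, duplicate; follow-up: concentration series. Activity = signal loss vs acetonitrile baseline, with positive and negative controls on every plate.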

For assay [15], the target named is human CYP2J2, CYP2J2 (gene 1573) (UniProt P51589). As to the kind of experiment: NVS_ADME_hCYP2J2: NovaScreen (NVS) CYP450-related Enzyme Activity (ADME) Assay for human CYP2J2 (AID 2283106; active means hit-call score of the fitted dose curve at least 0.9, where 1 is the maximum). The method, boiled down:
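Cell-free assay of recombinant CYP2J2 with a fluorogenic substrate, read 1 h after dosing; loss of signal versus acetonitrile. Primary screen at 10 uM in duplicate, then concentration-response up to 20 uM for chemicals passing threshold (e.g., 30% inhibition).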

In assay [16] the target is human CYP2D6, CYP2D6 (gene 1565) (UniProt P10635). As to the kind of experiment: NVS_ADME_hCYP2D6: NovaScreen (NVS) CYP450-related Enzyme Activity (ADME) Assay for human CYP2D6 (AID 2283107; active means hit-call score of the fitted dose curve at least 0.9, where 1 is the maximum). In short, it runs like this:
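Fluorescence readout of recombinant CYP2D6 (insect-cell derived) activity after 1 h incubation with test chemical. Acetonitrile served as baseline, loss-of-signal direction. Single-concentration duplicate screening at 10 uM preceded concentration-response retesting.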

Assay [17] addresses Cytochrome P450 3A4 (Homo sapiens) (UniProt P08684). As to the kind of experiment: NVS_ADME_hCYP3A4: NovaScreen (NVS) CYP450-related Enzyme Activity (ADME) Assay for human CYP3A4 (AID 2283110; active means hit-call score of the fitted dose curve at least 0.9, where 1 is the maximum). In short, it runs like this:
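Compounds were first screened in duplicate at 10 uM against recombinant CYP3A4 produced in insect cells, then actives were run in concentration series. Enzyme activity was measured by fluorescence after 0.33 hour, with acetonitrile as baseline.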

The target of assay [18] is human CYP4F12, CYP4F12 (gene 66002) (UniProt Q9HCS2). As to the kind of experiment: NVS_ADME_hCYP4F12: NovaScreen (NVS) CYP450-related Enzyme Activity (ADME) Assay for human CYP4F12 (AID 2283111; active means hit-call score of the fitted dose curve at least 0.9, where 1 is the maximum). In short, it runs like this: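 Cell-free fluorescence assay of recombinant human CYP4F12 activity on a specific substrate, read 0.5 h after dosing. Primary screen in duplicate at 10 uM, then concentration series for actives; loss of signal fitted against acetonitrile negative control.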
Chain of human CYP4F12, CYP4F12 (gene 66002) (Q9HCS2 whole entry, looked up): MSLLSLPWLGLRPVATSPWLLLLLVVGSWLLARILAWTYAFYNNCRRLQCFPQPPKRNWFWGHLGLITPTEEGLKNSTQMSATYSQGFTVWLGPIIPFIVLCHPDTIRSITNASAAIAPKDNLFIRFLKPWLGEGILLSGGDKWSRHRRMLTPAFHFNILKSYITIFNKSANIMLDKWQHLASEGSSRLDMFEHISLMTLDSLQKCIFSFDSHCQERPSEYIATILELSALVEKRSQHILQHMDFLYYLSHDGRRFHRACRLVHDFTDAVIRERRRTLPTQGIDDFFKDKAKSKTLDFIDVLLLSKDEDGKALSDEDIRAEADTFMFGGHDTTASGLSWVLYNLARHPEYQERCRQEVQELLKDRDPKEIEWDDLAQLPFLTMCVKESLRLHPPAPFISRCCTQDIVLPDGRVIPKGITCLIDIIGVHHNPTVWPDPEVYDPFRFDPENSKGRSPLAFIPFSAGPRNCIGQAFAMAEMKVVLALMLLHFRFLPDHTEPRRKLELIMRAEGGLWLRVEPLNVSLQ

Chain of human CYP1A1, CYP1A1 (gene 1543) (P04798 whole entry, looked up): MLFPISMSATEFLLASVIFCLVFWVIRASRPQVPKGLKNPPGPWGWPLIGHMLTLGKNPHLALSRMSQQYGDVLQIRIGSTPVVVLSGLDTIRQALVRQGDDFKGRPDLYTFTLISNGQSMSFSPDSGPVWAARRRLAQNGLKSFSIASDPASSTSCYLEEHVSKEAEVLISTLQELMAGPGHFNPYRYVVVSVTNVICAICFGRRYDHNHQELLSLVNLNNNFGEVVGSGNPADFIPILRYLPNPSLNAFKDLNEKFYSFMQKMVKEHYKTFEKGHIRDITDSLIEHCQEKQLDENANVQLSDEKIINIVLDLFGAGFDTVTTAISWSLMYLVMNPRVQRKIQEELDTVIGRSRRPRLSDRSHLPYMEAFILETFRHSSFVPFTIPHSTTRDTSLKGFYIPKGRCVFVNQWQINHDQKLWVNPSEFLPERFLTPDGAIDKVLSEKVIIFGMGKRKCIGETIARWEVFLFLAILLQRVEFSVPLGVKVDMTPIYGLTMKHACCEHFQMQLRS
Chain of rat CYP1A2, Cyp1a2 (gene 24297) (P04799 whole entry, looked up): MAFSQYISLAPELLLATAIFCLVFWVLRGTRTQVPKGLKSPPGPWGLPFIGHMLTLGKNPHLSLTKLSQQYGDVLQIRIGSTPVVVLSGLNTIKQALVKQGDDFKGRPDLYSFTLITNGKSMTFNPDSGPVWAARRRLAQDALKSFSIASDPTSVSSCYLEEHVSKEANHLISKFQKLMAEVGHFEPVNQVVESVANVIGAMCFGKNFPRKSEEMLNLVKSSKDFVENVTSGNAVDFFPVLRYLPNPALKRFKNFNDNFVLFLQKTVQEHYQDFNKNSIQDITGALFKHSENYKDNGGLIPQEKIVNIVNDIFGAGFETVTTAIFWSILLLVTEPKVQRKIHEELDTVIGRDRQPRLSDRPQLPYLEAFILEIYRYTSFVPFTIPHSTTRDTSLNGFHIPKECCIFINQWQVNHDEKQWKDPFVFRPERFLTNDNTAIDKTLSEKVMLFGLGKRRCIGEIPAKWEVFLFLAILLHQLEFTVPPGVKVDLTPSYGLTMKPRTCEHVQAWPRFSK
Chain of E-selectin (Homo sapiens) (P16581 whole entry, looked up): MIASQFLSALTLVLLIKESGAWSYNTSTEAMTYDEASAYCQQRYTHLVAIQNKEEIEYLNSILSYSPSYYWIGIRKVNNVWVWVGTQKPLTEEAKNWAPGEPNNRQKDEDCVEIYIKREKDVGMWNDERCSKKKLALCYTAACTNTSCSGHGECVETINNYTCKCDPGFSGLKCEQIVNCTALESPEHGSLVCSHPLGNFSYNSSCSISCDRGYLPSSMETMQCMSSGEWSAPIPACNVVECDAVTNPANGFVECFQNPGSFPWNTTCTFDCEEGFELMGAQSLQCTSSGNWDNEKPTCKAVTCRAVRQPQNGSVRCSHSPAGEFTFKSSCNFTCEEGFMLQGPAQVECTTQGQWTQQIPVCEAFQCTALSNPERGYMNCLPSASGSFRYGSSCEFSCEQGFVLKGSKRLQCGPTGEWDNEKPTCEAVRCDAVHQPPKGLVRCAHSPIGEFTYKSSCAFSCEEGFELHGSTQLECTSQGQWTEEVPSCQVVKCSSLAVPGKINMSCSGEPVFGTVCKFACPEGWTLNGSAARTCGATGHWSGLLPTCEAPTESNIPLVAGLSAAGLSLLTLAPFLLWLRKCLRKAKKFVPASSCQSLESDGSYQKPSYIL
Chain of human CYP19A1, CYP19A1 (gene 1588) (P11511 whole entry, looked up): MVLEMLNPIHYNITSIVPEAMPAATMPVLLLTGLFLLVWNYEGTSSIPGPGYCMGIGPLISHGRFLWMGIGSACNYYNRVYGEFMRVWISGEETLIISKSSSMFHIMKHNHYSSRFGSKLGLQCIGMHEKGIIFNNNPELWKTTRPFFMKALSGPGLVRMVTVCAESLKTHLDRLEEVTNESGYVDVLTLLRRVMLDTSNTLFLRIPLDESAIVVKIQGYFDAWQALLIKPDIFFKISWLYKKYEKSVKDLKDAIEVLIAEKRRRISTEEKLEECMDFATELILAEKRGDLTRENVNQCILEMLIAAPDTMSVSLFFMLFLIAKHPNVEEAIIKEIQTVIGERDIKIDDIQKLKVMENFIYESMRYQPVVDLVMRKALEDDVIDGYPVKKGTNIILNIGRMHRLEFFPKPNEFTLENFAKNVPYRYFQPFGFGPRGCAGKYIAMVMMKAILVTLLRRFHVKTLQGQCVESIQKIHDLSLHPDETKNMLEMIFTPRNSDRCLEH
Chain of human CYP2C9, CYP2C9 (gene 1559) (P11712 whole entry, looked up): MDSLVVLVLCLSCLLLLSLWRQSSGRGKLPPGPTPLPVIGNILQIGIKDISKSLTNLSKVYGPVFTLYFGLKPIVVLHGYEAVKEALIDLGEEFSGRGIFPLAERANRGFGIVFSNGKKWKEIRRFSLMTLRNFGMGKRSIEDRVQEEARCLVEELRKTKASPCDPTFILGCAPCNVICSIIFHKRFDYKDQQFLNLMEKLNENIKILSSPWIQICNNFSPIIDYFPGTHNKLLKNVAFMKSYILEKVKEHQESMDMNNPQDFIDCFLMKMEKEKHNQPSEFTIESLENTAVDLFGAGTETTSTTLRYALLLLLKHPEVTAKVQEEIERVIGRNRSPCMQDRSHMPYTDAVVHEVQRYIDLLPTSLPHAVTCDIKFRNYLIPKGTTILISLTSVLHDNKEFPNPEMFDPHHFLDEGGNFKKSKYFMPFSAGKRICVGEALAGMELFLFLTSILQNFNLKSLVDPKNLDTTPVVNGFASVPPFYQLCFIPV
Chain of human CYP2C8, CYP2C8 (gene 1558) (P10632 whole entry, looked up): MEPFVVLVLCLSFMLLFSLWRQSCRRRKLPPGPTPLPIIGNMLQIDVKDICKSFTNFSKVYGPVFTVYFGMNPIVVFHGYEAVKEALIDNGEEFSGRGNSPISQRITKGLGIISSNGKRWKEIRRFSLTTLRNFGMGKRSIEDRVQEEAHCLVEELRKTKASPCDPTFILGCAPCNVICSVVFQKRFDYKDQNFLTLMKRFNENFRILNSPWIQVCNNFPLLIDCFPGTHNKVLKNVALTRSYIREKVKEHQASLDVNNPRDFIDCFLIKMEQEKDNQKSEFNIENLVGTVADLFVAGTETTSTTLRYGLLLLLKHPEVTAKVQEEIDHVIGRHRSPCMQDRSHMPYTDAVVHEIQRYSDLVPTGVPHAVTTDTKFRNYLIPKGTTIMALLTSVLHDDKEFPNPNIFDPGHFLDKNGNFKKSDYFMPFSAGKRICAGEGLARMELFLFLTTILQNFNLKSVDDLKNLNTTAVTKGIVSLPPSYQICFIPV
Chain of human CYP2A6, CYP2A6 (gene 1548) (P11509 whole entry, looked up): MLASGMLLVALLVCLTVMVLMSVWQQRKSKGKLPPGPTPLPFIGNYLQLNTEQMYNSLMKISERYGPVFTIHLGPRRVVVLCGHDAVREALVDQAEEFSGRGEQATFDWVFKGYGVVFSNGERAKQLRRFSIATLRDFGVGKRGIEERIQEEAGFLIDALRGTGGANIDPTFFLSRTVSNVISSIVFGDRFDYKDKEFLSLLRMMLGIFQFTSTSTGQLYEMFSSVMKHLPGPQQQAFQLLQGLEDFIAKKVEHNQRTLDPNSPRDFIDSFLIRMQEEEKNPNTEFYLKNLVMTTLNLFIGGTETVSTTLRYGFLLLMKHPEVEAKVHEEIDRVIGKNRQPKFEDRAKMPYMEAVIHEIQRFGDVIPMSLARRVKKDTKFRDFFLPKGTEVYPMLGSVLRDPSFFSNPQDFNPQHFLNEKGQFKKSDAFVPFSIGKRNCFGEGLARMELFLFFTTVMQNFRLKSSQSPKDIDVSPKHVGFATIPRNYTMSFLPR
Chain of Cytochrome P450 3A4 (Homo sapiens) (P08684 whole entry, looked up): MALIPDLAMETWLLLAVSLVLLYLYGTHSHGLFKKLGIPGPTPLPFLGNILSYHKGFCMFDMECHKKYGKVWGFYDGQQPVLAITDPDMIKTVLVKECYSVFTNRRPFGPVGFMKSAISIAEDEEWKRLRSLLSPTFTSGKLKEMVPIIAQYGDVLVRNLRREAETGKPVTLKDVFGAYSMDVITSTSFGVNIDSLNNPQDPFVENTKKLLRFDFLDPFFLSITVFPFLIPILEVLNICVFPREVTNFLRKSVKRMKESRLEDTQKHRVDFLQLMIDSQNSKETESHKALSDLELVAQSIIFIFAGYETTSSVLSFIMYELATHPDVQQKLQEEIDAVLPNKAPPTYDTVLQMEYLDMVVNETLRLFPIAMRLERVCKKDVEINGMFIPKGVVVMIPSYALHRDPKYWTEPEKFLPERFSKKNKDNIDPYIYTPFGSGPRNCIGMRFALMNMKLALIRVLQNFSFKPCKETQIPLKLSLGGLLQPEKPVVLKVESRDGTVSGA

As to `COC(=O)N(OC)c1ccccc1COc1ccn(-c2ccc(Cl)cc2)n1`, the half-maximal activity concentration (AC50) is 3.97 µM (active) with CD69, CD69 (gene 969); 4.97 µM (active) in assay [1]; 3.97 µM (active) in [2]; 11.9 µM (active) in assay [3]; 0.222 µM (active) in assay [4]; 2.92 µM (active) in assay [5]. Moreover, the half-maximal activity concentration (AC50) in [6] was 8.48 µM (active); in assay [8] it was 1.87 µM (active); in assay [10], 1.26 µM (active); in [11], 0.72 µM (active). In addition, the compound was classed as inactive in [7] and in assay [9].
`CON(C)C(=O)Nc1ccc(Cl)c(Cl)c1`: the outcome with CD69, CD69 (gene 969) was “inactive”; in assay [1], “inactive”; in assay [2], “inactive”; in [3], “inactive”; in assay [4], “inactive”; in [5], “inactive”. Besides, the outcome in assay [6], in [7] and in assay [12] was inactive. For the same compound, the half-maximal activity concentration (AC50) in [8] is 3.72 µM (active).
Consider `CCOP(=S)(OCC)SCn1c(=O)oc2cc(Cl)ccc21`, for which the outcome with CD69, CD69 (gene 969) is “inactive”; in [3], “inactive”; in [4], “inactive”; in assay [7], “inactive”; in [15], “inactive”; in assay [12] it was “inactive”. Moreover, the AC50 in assay [1] is 28.4 µM (active); in assay [2], 29.4 µM (active); in [5] it was 26.8 µM (active); in assay [6], 31.9 µM (active); in assay [13], 0.683 µM (active); in assay [8] it was 0.513 µM (active). Besides, the half-maximal activity concentration (AC50) in [14] was 1.25 µM (active); in [16], 2.8 µM (active); in assay [10] it was 1.8 µM (active); in assay [11] it was 0.215 µM (active).
For the compound `COP(=S)(OC)Oc1nc(Cl)c(Cl)cc1Cl`, the outcome with CD69, CD69 (gene 969) was “inactive”; in assay [1], “inactive”; in [3], “inactive”; in assay [4], “inactive”; in assay [5] it was “inactive”; in assay [6], “inactive”. Further, the compound was called inactive in assay [8] and in assay [12]. Also, the AC50 in assay [2] is 32 µM (active); in assay [11], 10 µM (active).
Consider `COc1ccc(C(c2ccc(OC)cc2)C(Cl)(Cl)Cl)cc1`, for which the concentration at half-maximal activity (AC50) is 25.4 µM (active) with CD69, CD69 (gene 969); 27.1 µM (active) in assay [1]; 14.4 µM (active) in assay [2]; 30.7 µM (active) in [3]; 31.5 µM (active) in assay [4]; 11.9 µM (active) in assay [5]. The AC50 is 14.9 µM (active) in [6], 3.76 µM (active) in assay [7], 10 µM (active) in assay [10] and 7 µM (active) in [11]. The call in assay [7], in assay [9], in assay [17] and in [18] was inactive.
